Screening data from PubChem.
Compounds with a hit are over-represented: about 2.2% of the library has one in this group of screens.
Mito fusion yeast: mitochondrial division inhibition or fusion activation. S. cerevisiae fusion-defective mutant growth rescue, CellTiterGlo 48 h. Potency, µM (titrated, usually from 46.1 µM), without a hit: at the highest dose growth rescue (activation), hits mostly activators. actives 0.23% (n = 320,000); further: % of control where 0% means no effect; nearly all actives have a fitted effect of over 45% in size
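S. cerevisiae fusion-defective temperature-sensitive mutants (e.g. fzo1-1, mgm1-5) grown 48 h at 37C in YPEG (ethanol/glycerol non-fermentable) medium with 23 nl compound per well; growth rescue read as CellTiterGlo luminescence.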
FUS yeast rescue: rescues growth of FUS-expressing yeast | S. cerevisiae FUS-expressing, growth rescue, OD600, 24 h | Potency, µM (top dose mostly 76.6 µM), hits mostly activators | actives 0.24% (n = 390,000);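 further: plate controls were DMSO vehicle for no effect and reference control for full effect; nearly all actives have a fitted effect of over 55% in size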
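Yeast FUS proteinopathy model; galactose-induced FUS (2%), starting OD 0.005. Cpds in dilution series, 24hr, 30C, 99% humidity. Abs 600 nm growth. Pos ctrl CP55940 (top 92uM final); neg ctrl DMSO.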
TDP43 rescue: TDP-43 toxicity inhibition in yeast. TDP-43 expressing yeast growth rescue, BacTiter-Glo, 24 h. Potency, µM (doses to about 46.1 µM), inactives show at the top dose growth rescue (activation), actives largely listed as activators. actives 1.8% (n = 410,000); further: % of control where 0% means no effect; nearly all actives have a fitted effect of over 50% in size
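In this qHTS, compounds that restore growth of yeast expressing TDP-43 appear as activators. Cells (OD600=0.02, galactose medium, raffinose-pregrown) are incubated with compound 24 hr at 30 deg C and growth is quantified by BacTiter-Glo.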
Abeta yeast res: A-beta toxicity reversal in yeast; yeast expressing A-beta42, growth rescue, OD600, 48 h; response scale: 0% DMSO, 100% iron-clioquinol control; Potency, µM (titrated, usually from 46.1 µM), most hits filed as activators; actives 0.063% (n = 410,000); AID 1347071; further: nearly all actives have a fitted effect of over 55% in size
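Yeast A-beta toxicity model in growth medium with pinned compounds, 48 h at 30 C; growth read as absorbance at 600 nm. Normalized to FeCl3/clioquinol equimolar mix (positive) and DMSO (negative).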
aSyn rescue: rescues yeast growth from alpha-synuclein toxicity | Yeast expressing alpha-synuclein, growth rescue, BacTiter-Glo, 24 h | Potency, µM (series often up to 46.1 µM), for inactives: at the highest dose growth rescue (activation), hits mostly activators | actives 0.14% (n = 370,000); further: % of control where 0% means no effect; nearly all actives have a fitted effect of over 65% in size
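Screening used galactose-induced yeast with toxic alpha-synuclein levels, exposed to compound for 24 hr at 30 deg C. Cell growth, read with BacTiter-Glo luminescence, gave the measured signal.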
Starred values were filed as active, the others as inactive; i = inactive; ? = inconclusive; · = not tested or not shown; [ ] = remark or other dose. The call rests on the fitted dose curve; in most records, active means well fitted curve in the direction sought with a large enough effect; inconclusive means small, poorly fitted or top-dose-only effect, or another doubt; inactive means no such curve, though single readings can be large; an effect the other way counts as inactive or inconclusive. Potency means the concentration at half of the fitted maximal effect.

SMILES | Mito fusion yeast | FUS yeast rescue | TDP43 rescue | Abeta yeast res | aSyn rescue
CS(=O)(=O)c1ccccc1C(=O)Nc1cc(Cl)ccc1-n1cncn1 | -1.3% | i | 13.7% | i | 1.1%
O=C(Nc1nc2ncccn2c1-c1ccc(F)cc1)c1ccc(F)cc1 | · | i | · | · | ·
CCCC(=O)Nc1nc(C)c(-c2csc(Nc3ccc(Cl)cc3)n2)s1 | -8.1% | ? | 14.1µM* | i | -1.5%
C=CC[C@H](CC(=O)N[C@H](CO)Cc1ccccc1)C(=O)N[C@H](COC(=O)[C@@H](CC=C)CC(=O)OC(C)(C)C)Cc1c[nH]c2ccccc12 | · | 17.8µM* | -11.2% | i | -4.3%
CCCS/C(N)=N/N=C/c1cc(C)ccc1O | 0.7% | i | 12.4% | i | 4.8%
COc1cc(NC(=O)c2ccccc2)c(C)cc1NC(=O)CSc1nnc(-c2ccccc2F)n1-c1ccc(C)cc1 | · | 10µM* | · | · | ·
COc1ccc(-c2noc(CSc3nc4ccccc4[nH]3)n2)cc1 | · | i | 11.2µM* | i | ·
O=C1CC(c2ccccc2)CC(=O)C1Sc1ccc(Cl)cc1 (stereo not drawn) | 19.4% | · | 10µM* | i | 16.7%
O=C(CSC1=NNC(c2ccccn2)S1)Nc1ccccc1 (stereo not drawn) | -2.9% | i | 12.6µM* | ? | 20.6%
Cc1ccc(NC(=O)CSC2=Nc3ccccc3C3=NC(Cc4ccccc4)C(=O)N23)cc1C (stereo not drawn) | · | ? | 2.7% | i | ·
COc1ccc(C/C(N)=N/OC(=O)CCc2ccccc2)cc1 | -10.8% | i | ? | i | -37.1%
C#CCNC(=O)CSCc1nc(-c2ccc(OCC)cc2)oc1C | · | i | · | · | ·
CC(=O)OC[C@@H]1CN(Cc2ccccc2)C[C@H](n2cnc3c(NC(C)C)ncnc32)O1 | · | i | 19.8% | i | -3.0%
Clc1ccc(C(c2ccccc2)c2c[nH]c3ccccc23)s1 (stereo not drawn) | · | i | 20µM* | i | -36.0%
CC(C)Oc1ccc(C(=O)N2CCC(c3nc4ccccc4s3)CC2)cc1 | · | i | 3.8% | i | ·
CCCCCCCCN1CN2Cc3ccccc3C2CS1(=O)=O (stereo not drawn) | · | i | · | · | ·
O=C(COc1ccccc1C(=O)O)Nc1ccc(SC(F)F)cc1 | 2.5% | i | -15.2%[0.397 µM] | ? | 2.0%
Cc1ccc(OCCNC(=O)C(=O)NCc2ccco2)cc1 | 1.5% | i | -9.9% | i | 0.1%
CCn1ccc2c(OCC(=O)Nc3ccc(C)c(Cl)c3)cccc2c1=O | · | ? | 22.4µM* | i | ·
O=C(c1ccc(COc2ccc(Cl)cc2Cl)o1)N1CCCC1 | 6.6% | · | 12.6µM* | i | 4.3%
O=C(c1ccc(Cl)cc1)c1cc(-c2ccccn2)c(N2CCOCC2)s1 | 2.1% | i | 14.1µM* | i | 5.3%
COc1ccc(/C=C/c2nc(C#N)c(N3CCCCCC3)o2)cc1OC | · | i | 17.8µM* | i | ·
O=[N+]([O-])c1nn(-c2ccc3c(c2)OCCO3)n(O)c1=Nc1ccccc1 | ? | i | 11.2µM* | i | -15.7%
N=C(N)c1ccc(-c2ccc(-c3ccc(C(=N)N)cc3)o2)cc1 | · | · | · | · | -20.6%
O=c1cc(COn2nnc3ccc(C(F)(F)F)cc32)nc2sccn12 | 4.4% | i | 10µM* | i | 12.2%
SMILES | Mito fusion yeast | FUS yeast rescue | TDP43 rescue | Abeta yeast res | aSyn rescue
Nc1ccc2c(c1)C(=NO)c1cc([N+](=O)[O-])ccc1-2 | · | · | 11.2µM* | i | 6.31µM*
COC(=O)c1ccc(NC(=O)c2nc(SCc3ccccc3F)ncc2Cl)cc1 | · | · | · | · | -1.1%
COc1ccc(CCNc2ncnc3c2c(-c2ccccc2)cn3-c2cccc(Cl)c2)cc1OC | · | ? | ? | i | ·
COCCNc1nc(-c2ccc(Cl)cc2C)c2sccc2n1 | · | i | 22.4µM* | i | 10.3%
O=C(NC1CCSc2ccccc21)c1cccc([N+](=O)[O-])c1 (stereo not drawn) | 1.7% | i | 12.6µM* | i | 0.2%
Cc1ccc(C2=CC(=O)C[C@H](c3ccc(Cl)cc3)C2)cc1 | ? | i | 15.8µM* | i | 4.2%
CSc1ccc(CCNC(=O)Cn2ncn3c(cc4ccccc43)c2=O)cc1 | · | i | 16.9% | i | ·
CC(=O)c1ccc(NC(=O)NC2CCCCN(Cc3cccc(Cl)c3)C2=O)cc1 (stereo not drawn) | · | i | · | · | ·
O=C1C2C3C=CC(C3)C2C(=O)N1CNc1ccccc1 (stereo not drawn) | 0.1% | · | ? | i | -9.2%
CC1(C)OC(=O)C2=C(C[C@@H](CCc3ccccc3)O[C@@H]2c2ccc(Cl)cc2)O1 | · | i | 14.5% | i | 20.8%
COc1ccc(-c2cc(C(=O)N3CCCc4ccccc43)no2)cc1OC | 12.8% | ? | 15.8µM* | i | -12.4%
CCCCCN1CCCCC(NC(=O)c2cccc(C(F)(F)F)c2)C1=O (stereo not drawn) | · | i | · | · | ·
COC(=O)c1cc(C)sc1NC(=O)CCc1ccccc1 | -0.8% | i | 11.2µM* | i | 2.7%
COc1cc(NC(=O)CCC(=O)O)nc(OC)n1 | -1.1% | i | -6.1% | i | 0.9%
COc1cc(CNc2ncnc3c2ncn3[C@H]2CN(Cc3cccc4ccccc34)C[C@@H](CO)O2)cc(OC)c1OC | · | 28.2µM* | 0.7% | i | 3.3%
COc1cc(OC)c(NC(=O)CCc2nc(-c3cccs3)no2)cc1Cl | 3.4% | i | 20µM* | i | 7.6%
Cc1ccc(C(=O)c2ccc(O)cc2)cc1C | ? | i | 17.8µM* | i | -0.5%
O=C(N/N=C/c1ccc[nH]1)c1cc(-c2ccc(Cl)cc2)nc2ccccc12 | 13.1% | i | 5.3% | i | -0.3%
CC(/C=N/NC(=O)c1cc(C(C)C)[nH]n1)=C\c1ccccc1 | 0.9% | i | 16.6% | i | 3.98µM*
Cc1ccc(Sc2c([N+](=O)[O-])ncn2C)cc1 | -5.5% | i | 10µM* | i | 0.1%
COc1ccc(CC(=O)Nc2ccc(C)cc2S(=O)(=O)N2CCOCC2)cc1OC | · | i | · | · | ·
C=CC[C@@]1(c2ccc(Br)cc2OC)Oc2ccccc2-c2nccnc21 | · | i | · | · | ·
